Laboratory results published in PubChem BioAssay (NCATS).
Inconclusive results are not listed. Entries that show only a call come without a potency. Values without a mark were called inactive. Calls of active or inactive are those of the source. The call rests on the fitted dose curve.
Potency means the concentration at half of the fitted maximal effect.

Experiment: Primary qHTS for Vero E6 cytotoxicity: counterscreen for inhibitors of SARS-S pseudo-typed particle cell entry (AID 1479150)
Conditions: cell viability; series mostly up to 57.1 µM; activity change, negative = cytotoxicity: at the top concentration
In the case of `Cc1ccc(O)c([C@H](CCN(C(C)C)C(C)C)c2ccccc2)c1`, the “outcome” value is reported as “inactive”.
For `C=C[C@H]1CN2CC[C@H]1C[C@@H]2[C@@H](O)c1ccnc2ccc(OC)cc12`, the “outcome” value was “inactive”.
For `CN1CCN(C(c2ccccc2)c2ccccc2)CC1`, the “outcome” value was “inactive”.
For `Cc1onc(-c2ccccc2Cl)c1C(=O)N[C@@H]1C(=O)N2[C@@H]1SC(C)(C)[C@@H]2C(=O)O`, the “outcome” value was “inactive”.
With `C[C@H]1c2cccc(O)c2C(O)=C2C(=O)[C@]3(O)C(O)=C(C(N)=O)C(=O)[C@@H](N(C)C)[C@@H]3[C@@H](O)[C@@H]21` the “outcome” value was “inactive”.
For `CN(C)CC/C=C1\c2ccccc2COc2ccccc21`, the “outcome” value was “inactive”.
In the case of `C[C@@H](O[C@H]1OCCN(Cc2n[nH]c(=O)[nH]2)[C@H]1c1ccc(F)cc1)c1cc(C(F)(F)F)cc(C(F)(F)F)c1`, the “outcome” value is reported as “inactive”.
With `CCCCc1ncc(/C=C(\Cc2cccs2)C(=O)O)n1Cc1ccc(C(=O)O)cc1` the “outcome” value was “inactive”.
For `O=C1CCc2cc(OCCCCc3nnnn3C3CCCCC3)ccc2N1`, the “activity change, negative = cytotoxicity” value was 3.08%.
With `OC(CCN1CCCC1)(c1ccccc1)C1CCCCC1` (stereo unspecified) the “activity change, negative = cytotoxicity” value was -5.85%.
With `Cc1ccccc1C(=O)Nc1ccc(C(=O)N2CCCC(O)c3cc(Cl)ccc32)c(C)c1` (stereo unspecified) the “outcome” value was “inactive”.
With `C[C@H]1O[C@H](O[C@H]2[C@H](O)[C@@H](O)[C@@H](O[C@H]3[C@H](O)[C@@H](O)[C@H](O)O[C@@H]3CO)O[C@@H]2CO)[C@H](O)[C@@H](O)[C@@H]1N[C@H]1C=C(CO)[C@@H](O)[C@H](O)[C@H]1O` the “outcome” value was “inactive”.
For `COc1ccc2nc(S(=O)Cc3ncc(C)c(OC)c3C)[nH]c2c1` (stereo unspecified), the “activity change, negative = cytotoxicity” value was 1.41%.
For `CN(C)CCc1c[nH]c2ccc(C[C@H]3COC(=O)N3)cc12`, the “outcome” value was “inactive”.
For `Nc1ncn([C@@H]2O[C@H](CO)[C@@H](O)[C@H]2O)c(=O)n1`, the “activity change, negative = cytotoxicity” value was -11.7%.
In the case of `CC(=O)O[C@]1(C(C)=O)CC[C@H]2[C@@H]3C=C(Cl)C4=CC(=O)[C@@H]5C[C@@H]5[C@]4(C)[C@H]3CC[C@@]21C`, the “outcome” value is reported as “inactive”.
In the case of `COc1ccccc1OCC(O)CN1CCN(CC(=O)Nc2c(C)cccc2C)CC1` (stereo unspecified), the “outcome” value is reported as “inactive”.
With `Cc1nccn1CC1CCc2c(c3ccccc3n2C)C1=O` (stereo unspecified) the “outcome” value was “inactive”.
In the case of `CCN(CC)CCOC(=O)C1(C2CCCCC2)CCCCC1`, the “outcome” value is reported as “inactive”.
With `COc1cc2nc(N(C)CCCNC(=O)C3CCCO3)nc(N)c2cc1OC` (stereo unspecified) the “activity change, negative = cytotoxicity” value was -3.53%.
With `CC[C@H](C)C(=O)O[C@H]1C[C@@H](C)C=C2C=C[C@H](C)[C@H](CC[C@@H]3C[C@@H](O)CC(=O)O3)[C@H]21` the Potency was 14.1 µM (active).
With `C#C[C@]1(O)CC[C@H]2[C@@H]3CCC4=Cc5oncc5C[C@]4(C)[C@H]3CC[C@@]21C` the “outcome” value was “inactive”.
In the case of `C#Cc1cccc(Nc2ncnc3cc(OCCOC)c(OCCOC)cc23)c1`, the “activity change, negative = cytotoxicity” value is reported as -23.1%.

Experiment: Confirmatory qHTS for VERO E6 Cytotoxicity Assay: Counterscreen for SARS-CoV-2 CPE Assay (AID 1508605); further: nearly all actives have a fitted effect of over 60% in size
Conditions: cell viability luminescence; series mostly up to 20 µM; activity change, negative = cytotoxic: at the top concentration
For `O=C1Nc2ccc(Cl)cc2[C@@](C#CC2CC2)(C(F)(F)F)O1`, the “activity change, negative = cytotoxic” value was -24.9%.
For `CCCCc1oc2ccccc2c1C(=O)c1cc(I)c(OCCN(CC)CC)c(I)c1`, the “activity change, negative = cytotoxic” value was -14.9%.
With `CC/C(=C(\c1ccccc1)c1ccc(OCCN(C)C)cc1)c1ccccc1` the Potency was 10 µM (active).
